Tau fibril FP: blocks human tau fibril formation measured by polarization; K18 P301L tau heparin fibrillization, Alexa594 FP, 6 h; AID 1468; Potency, µM (titrated, usually from 57.7 µM), without a hit: top-dose activity, negative = inhibition, most hits filed as inhibitors; 0.39% of 280,000 active; note: potency is the fitted concentration of half-maximal effect; nearly all actives have a fitted effect of over 55% in size
Target sequence (P10636 561-689 P618L limits assumed): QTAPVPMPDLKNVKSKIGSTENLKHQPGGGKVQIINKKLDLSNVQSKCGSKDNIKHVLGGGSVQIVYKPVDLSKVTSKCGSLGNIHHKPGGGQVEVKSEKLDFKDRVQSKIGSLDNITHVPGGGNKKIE
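Human tau K18 […] P301L fragment, 15 uM unlabeled plus 0.24 uM Alexa 594-labeled tau (final), with compound and 20 uM heparin in 100 mM sodium acetate pH 7; 6 hr at 37 C, then Alexa 594 FP read.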
Sfp PPTase inh: blocks B. subtilis Sfp PPTase activity; Q9F4F7; Biochemical Sfp PPTase activity, qHTS; Potency, µM, without a hit: largest response in the series, negative = inhibition, usual class: inhibitors; 3.5% of 310,000 active;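 note: the enzyme is Sfp with the accession as filed and its product quenches rhodamine fluorescence; potency is the fitted concentration of half-maximal effect; 0% = enzyme reaction without inhibitor and -100% = no enzyme wells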
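Step 1, compound plus 15 nM Sfp-PPTase, 15 min, room temperature. Step 2, add rhodamine-CoA (5 uM) and BHQ-2-YbbR (12.5 uM). Step 3, read 525/598 nm fluorescence at 0 and 30 min.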
G9a block: blocks human histone lysine methyltransferase G9a | G9a H3K9 monomethylation, AlphaScreen, 2 h | 8.8% of 350,000 active | Q96KQ7 | Potency, µM (top dose mostly 102 µM), for inactives: at the top dose activity, negative = inhibition, most hits filed as inhibitors; note: potency is the fitted concentration of half-maximal effect; nearly all actives have a fitted effect of over 75% in size
Target sequence (Q96KQ7 913-1193 limits assumed): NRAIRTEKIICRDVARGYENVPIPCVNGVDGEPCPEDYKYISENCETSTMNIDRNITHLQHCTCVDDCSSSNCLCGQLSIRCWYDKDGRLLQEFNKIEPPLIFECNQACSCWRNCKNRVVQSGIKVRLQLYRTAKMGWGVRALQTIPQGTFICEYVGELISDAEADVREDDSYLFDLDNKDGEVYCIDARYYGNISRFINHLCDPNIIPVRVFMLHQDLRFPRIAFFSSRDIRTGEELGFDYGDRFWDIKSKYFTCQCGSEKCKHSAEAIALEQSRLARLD
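Signal arises when biotinylated H3K9 peptide, once monomethylated, bridges streptavidin donor and antibody-captured acceptor beads. Enzyme at 20 nM was preincubated 15 min with test compounds; peptide 500 nM and SAM 20 uM then reacted for 2 h.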
Coupling enz: coupling enzyme interference in Giardia aldolase counter-screen; coupling enzyme system counterscreen, AmpLite Red fluorescence; activity change, negative = inhibition, % at 58.2 µM, hits read low; 0.67% of 290,000 active; AID 2472; in the data active = activity change below about -30%
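Counterscreen of the coupled detection system alone, without aldolase: glyceraldehyde-3-phosphate coupling enzymes plus AmpLite Red readout. Compounds at 57.5 uM final, 10 min RT preincubation, 20 min RT reaction, fluorescence 525/598 nm.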
Tau fluor counter: counter-screen for tau fibril formation inhibitors. tau K18 P301L Alexa594 fluorescence, heparin fibrillization. Potency, µM (titrated, usually from 57.7 µM), inactives show at the highest dose activity change, negative = decrease. 0.93% of 280,000 active. AID 1463; note: potency is the fitted concentration of half-maximal effect; nearly all actives have a fitted effect of over 55% in size
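Human tau K18 P301L (15 uM unlabeled, 0.24 uM Alexa 594-labeled) in 100 mM sodium acetate pH 7 with 20 uM heparin, 6 hr at 37 C. ThT 30 uM added, 1 hr ambient; Alexa 594 FP and total fluorescence read at 555/632 nm.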
Tau ThT inhib: blocks human tau fibril formation measured by thioflavin T. Potency, µM (top dose mostly 57.4 µM), inactives show top-dose activity, negative = inhibition, usual class: inhibitors. recombinant tau K18 P301L (four-repeat tau fragment), heparin-induced fibrillization, ThT fluorescence. AID 1460. 2.1% of 270,000 active; note: potency is the fitted concentration of half-maximal effect; nearly all actives have a fitted effect of over 55% in size
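K18 P301L tau (15 uM + 0.24 uM Alexa 594-tagged), heparin 20 uM, NaOAc pH 7, 6 h 37 C; ThT 30 uM, 1 h RT, ex 450/em 510 nm.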
An asterisk follows results filed as active; ? = inconclusive; . = not tested or not shown; [ ] = another dose, or the depositor's remark. The list is not random: actives were taken first. Their share in the collection is about 11%. Unless noted, calls come from the whole dose curve; as a rule, active = well fitted curve in the direction sought with a large enough effect; inconclusive = small, poorly fitted or top-dose-only effect, or another doubt; inactive = no such curve, though single readings can be large; an effect the other way counts as inactive or inconclusive. Unless noted, % is set by controls: 0 for no effect and ±100 for the full control effect.

SMILES	Tau fibril FP	Sfp PPTase inh	G9a block	Coupling enz	Tau fluor counter	Tau ThT inhib
Cc1nc(N[C@@H](Cc2c[nH]c3ccccc23)C(=O)O)c2oc3ccccc3c2n1	6%	12%	5.6µM*	3	-13%	?
CN(C)c1ccc(/C=C2\C(=N)N3N=C(CC(=O)N4CCCC4)SC3=NC2=O)cc1Br	.	9%	0%	8	.	.
O=C(/C=C/c1ccco1)Nc1ccccc1C(=O)Nc1cccc(C(=O)O)c1	-4%	?	50µM*	1	-10%	-13%
Cc1ccc(C)n1NC(=O)c1ccccc1Cl	-5%	-6%	?	1	-7%	?
NC(=O)C1CC(=O)N(CCc2ccc(F)cc2)C1 (stereo not given)	.	-12%	.	0	.	.
COc1ccccc1Nc1nc(N)nc(CN2CC(C)CC(C)C2)n1 (stereo not given)	3%	18%	10µM*	1	-9%	-11%
COc1ccc(S(=O)(=O)Nc2ccc(N3CCOCC3)cc2)cc1Br	18%	4%	10µM*	2	?	-12%
S=c1[nH]ccn1-c1cccc(Cl)c1Cl	1%	-20%	5.6µM*	2	0%	-1%
COc1cc2nc(SCc3ccc(C(F)(F)F)cc3)n(Cc3cccs3)c(=N)c2cc1OC	-12%	9%	21%[59 µM]	-14	?	-9%
O=C(Cc1ccccc1)Nc1ccc(N2CCCC2)cc1	17%	?	8.9µM*	-9	?	?
CC(C)c1ccc(NC(=O)C2CCN(C(=O)[C@@H]3Cc4ccccc4CN3)CC2)cc1	.	0%	.	1	.	.
CC(=O)NC(CC(=O)OCC(=O)c1ccc(NC(=O)CC(C)C)cc1)c1ccccc1 (stereo not given)	.	.	21%[12.7 µM]	.	.	.
COc1ccc(NC(=O)c2cc(S(=O)(=O)NCC3COc4ccccc4O3)ccc2F)cc1 (stereo not given)	2%	23%	-6%[59 µM]	-2	?	-8%
COCCSc1ccccc1C(=O)NCc1ccco1	-2%	18µM*	?	-1	10%	6%
O=C(CSc1nnc2c3ccccc3c3ccccc3c2n1)Nc1ccccc1	-11%	9%	45µM*	-44*	-27%	?
COc1c(OC2OC(C(=O)O)C(O)C(O)C2O)cc(O)c2c(=O)cc(-c3ccccc3)oc12 (stereo not given)	-3%	40µM*	-22%	0	-6%	-17%
c1nc(NCCN2CCOCC2)c2sc3nc(N4CCOCC4)c4c(c3c2n1)CCC4	7%	7%	50µM*	-8	-9%	-15%
COC(=O)C1(C)NCCc2c1[nH]c1ccccc21 (stereo not given)	.	.	14%[12.7 µM]	.	.	.
O=c1nc2n(c3ccccc13)Cc1ccccc1-2	3%	24%	-3%[59 µM]	0	3%	-3%
Cc1[nH]c2ccccc2c1N=Nc1ccccc1F	?	9%	40µM*	-1	13µM*[quencher]	13µM*
c1ccc(-c2ccccc2OCCCN2CCCCC2)cc1	5%	-35%	8.9µM*	0	-7%	-11%
Cc1c(Cl)ccc2sc(NC(=O)c3ccc(S(=O)(=O)N4CCCc5ccccc54)cc3)nc12	?	.	0%[59 µM]	.	-12%	5%
O=[N+]([O-])c1ccc(-c2n(-c3ccccn3)c3ccccc3[n+]2-c2ccccn2)cc1	-2%	13%	50µM*	0	-1%	.
CC(=O)N1CCCC1c1nc2ccccc2n1Cc1ccccc1F (stereo not given)	8%	.	-9%[59 µM]	.	-4%	-12%
O=C(COc1cc(F)ccc1[N+](=O)[O-])Nc1cc(S(=O)(=O)N2CCCC2)ccc1Cl	.	.	-11%	.	.	.
COc1nc(/C(N)=N/O)nc(N2CCCCC2)n1	1%	79µM*	?	1	4%	-5%
COc1cc(/C=N\Nc2nncn2N)ccc1OC(C)=O	.	-25%	71µM*	-4	.	.
